According to PubChem BioAssay AID1508600 (Functional Genomics Laboratory (NCATS/FGL), 2020):
Out of some 53,000 sequences screened, about 3,700 (7%) were called active.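 How the source made its calls: active means gene knockdowns whose robust z-score for IL-1 alpha signal is at least 2 or at most -2, so actives lie on both sides; inactive means the rest.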 Many of the other results were omitted from the sample, so actives are more common in it than they were.

test: Components of the Cytosolic LPS Sensing Pathway: Gene Identification via Genome-wide siRNA Screen; details: RAW264.7 macrophages, IL-1a HTRF, actives lie on both sides, screened at 100 nM (by protocol), cells primed 5 h with Pam3CSK4 first
Excerpt: Non-canonical inflammasome activation by cytosolic LPS is a critical component of the host response to Gram-negative bacterial infection, however we lack a comprehensive understanding of the cellular processes that control this pathway. Here we describe a genome-wide siRNA screen to identify genes regulating the mouse macrophage IL-1 alpha response to cytosolic LPS.
RAW264.7 cells were maintained in complete DMEM media, comprising DMEM with 4.5 g/L glucose, 10% FBS (Gemini Bio-Products, West Sacramento, CA), 2 mM Glutamine (Lonza) and 20 mM HEPES (Lonza), hereafter complete DMEM.
The RNAi screen was conducted in 384-well format using the Ambion Silencer Mouse Genome siRNA Library (#4391425), which consists of three unique, nonoverlapping, nonpooled siRNAs for each of 17,000 gene targets. siRNA reagents ([…]) were stamped into 384-well white flat-bottom microplates (Corning, 3570) using a Velocity11 VPrep liquid handling system (Agilent) integrated into a BioCel robotic platform (Agilent) in columns 1-22, leaving columns 23-24 empty for negative (Ambion, Negative control #1) and positive (mouse Casp4) controls, respectively. The median value of each plate's negative control column was used to normalize sample wells, and the positive control was used to assess transfection efficiency and assay performance.
Lipofectamine RNAiMAX Transfection Reagent ([…]; Invitrogen) was added in […] serum-free, antibiotic-free media to plate wells using a Thermo Scientific Matrix WellMate and Microplate Stacker. Plates were incubated for 45 min at room temperature to allow for the sufficient formation of siRNA-lipid complexes. Cells were seeded at a density of 1x10^4 cells per well in 20 microL media containing 20% (vol/vol) FBS without antibiotics. The final concentration of siRNA in each well was 100 nM. Cells were cultured for 48h at 37 degrees C in 5% CO2 before addition of […] of TLR ligand Pam3CSK4 for 5 hours. The medium was then removed, replaced with […] growth media and cell were transfected with […] of LipidA and TransIT-TKO (Mirus) for 24 hour. At the end of the LipidA treatment, […] of supernatant was transferred to a 384 Greiner Bio-one non-binding low volume plate and […] of IL-1a HTRF reagent (Cisbio, 62MIL1APEH) was added and incubated at room temperature overnight. The plates were read on an EnVision plate reader (PerkinElmer). Cell viability was measured by adding 20ul Cell Titer Glo to the original plate and running a luminescence read on the EnVision. The quantified IL-1a signal for each siRNA gene-targeted well was divided by the median of the negative control wells and multiplied by 100 to achieve a negative control normalized value for each well/siRNA. This normalized value was then used to generate a robust z-score by first taking the log of each value and then by subtracting the median and dividing by the […].

Sequence	z-score
GAUAUGUGCACAAUUCUGCTT against Vmn1r201	-2.3 (active)
GGAGAACAAAGUAUUGGUGTT against Cacna1f	0.388 (inactive)
GGGUCUUCAGUAUUAACACTT against Yae1d1	2.62 (active)
GGAUAUCACCCACAAUAAATT against Vps28	-0.653 (inactive)
GGAAGCACGUUGGAAGGAUTT against Olfr845	0.461 (inactive)
GGUUAAAAAUGCCAUUAGATT against Olfr1233	0.133 (inactive)
GCCAGUUAUCACUUAACCCTT against Cmc1	-0.514 (inactive)
GGAGCACUUAGAAAUGUCCTT against Olfr342	-0.174 (inactive)
GGUCUCAAAGAAAUCUGUATT against Bcap29	-2.4 (active)
GGGUUGAUCCCUUUGAUUCTT against Pld4	-0.268 (inactive)
GCGGUCUGUGGUCUUAAAUTT against She	-0.449 (inactive)
GGGUGUGUUGGAUACCUAUTT against Adig	2.03 (active)
GGGAGAUCUCUCACAGAUCTT against Gja10	1.41 (inactive)
GGAAAUCAAGCUGAAGUUATT against Eqtn	0.231 (inactive)
GGAACUUGUUUCAUAUCGUTT against Scfd1	0.839 (inactive)
GCAGACAACUAGACAUACATT against Selenok	-0.42 (inactive)
GCUUAGUUUAUGAGAAUGCTT against Ptprh	-0.791 (inactive)
GGCUAAAAAGAGUAGACUATT against Irs1	1.14 (inactive)
GGCCCUUCAUGAAGAGCAATT against Carf	2.07 (active)
GAGCAUAGAAACCAUGCACTT against Acot2	-0.621 (inactive)
GGAAUGUGUCUUCUCAAGUTT against A530021J07Rik	2.35 (active)
GGGUGUCAACCCUUUAGAUTT against C130026I21Rik	0.685 (inactive)
GGCUUUAAUCCUAACCCUATT against Zfp3	-0.658 (inactive)

Sequence	z-score
GGAGAUAAAGAGGAACAUUTT against AI504432	1.01 (inactive)
GGAAGAAGCAGAAGAACAUTT against Rpl12	2.55 (active)
GGAAAAGACAUCAGAUGAATT against Mrpl1	0.233 (inactive)
GGACCAGGUCCGUUGGAAUTT against Efna1	0.636 (inactive)
GUAAUCACCUUAAAGAUGUTT against Cebpb	1.32 (inactive)
GGAAUCAUCUUCAUUGACCTT against Agpat1	0.0827 (inactive)
GGAGAACUCUUUCAGAUUCTT against Stk36	0.957 (inactive)
CCACAGUAUCAUGUAACUATT against Il1a	-2.23 (active)
CCAGAUGCAGUCACAAGUCTT against Klf4	0.843 (inactive)
GCUGACCGGCAUUUACCAUTT against Mcm2	2.78 (active)
GGAAAUGAUACAUUUGUGATT against Mre11a	-0.256 (inactive)
GGAAAAUUGAUAGCAAGCUTT against Fbxw15	1.9 (inactive)
GGGAUUCUUUUUGUGGAAATT against Trim62	0.636 (inactive)
GGUUUAGCUGCUGACUUAATT against Strn3	1.03 (inactive)
GGAAAAUCCCUCUUUGGCUTT against Sez6l2	-0.566 (inactive)
GGUAGCAUUAUUUGUCCUATT against Pcdh15	0.675 (inactive)
CCCAUAUUAAUUAUGGCGUTT against Hadha	-0.189 (inactive)
GACCUUUCUCUUCUUGGCUTT against Olfr434	-2.1 (active)
CCUGGCAGUAAUCACCAUUTT against Olfr1158	-0.117 (inactive)
GCCUGUUAAUAUGCUGUAATT against Gpr83	-0.0705 (inactive)
CGUUUUUGUCUAGUUUGAATT against Macrod2	-1.08 (inactive)
GGUGCCAAUCAUUGUUAUGTT against Kcnv1	1.73 (inactive)
GGAAUGCAAAAAACUCUGGTT against Gzmg	0.906 (inactive)

Sequence	z-score
UGUUCCUAGGUCAGCUACUTT against Olfr1200	-1.54 (inactive)
GGGCAGAAAAUCAUUUGUUTT against Anxa11	0.0839 (inactive)
GGCUAACCUGAGCAAACAGTT against Plvap	-2.21 (active)
GGGUCUAUCAGCUACAUCATT against Acsl6	-1.28 (inactive)
GGCCAAUUCCAGUGAGAUGTT against Lgsn	-0.0795 (inactive)
GGCUGUUUUACAUCAUCCCTT against Ust	-0.227 (inactive)
GGACUCAAAUGUGAUGCAUTT against Prkcq	-0.718 (inactive)
GGACUUUGUCACCAUGACGTT against Pef1	0.105 (inactive)
GGUAUUUAAGUGAUACAUCTT against Ddost	-0.321 (inactive)
GGUGGAAAGAGAGAGCUACTT against Slc12a7	0.458 (inactive)
GCUCCUGAACUAAUACAAGTT against Melk	5 (active)
GGACCUGGAUCUAUCCUACTT against Lrfn1	-0.969 (inactive)
CCAGAAUACUGGGAUACAATT against B4galnt3	-0.577 (inactive)
GGUGUAACUCCUUCAUUGATT against Ripor2	-3.12 (active)
GGAUGAGGUGAACUGAGGGTT against Tmem150b	0.777 (inactive)
GGAGGAGAUUGUCCAGAAATT against Ecm1	1.2 (inactive)
GGUCCGGUCUCAGACUUCATT against Ift27	1.16 (inactive)
GGUACAUGAUUACCAGCCUTT against Sdk2	-2.26 (active)
CGCUGAAAGUGAACGUAGGTT against Kcnv2	-1.14 (inactive)
GCACAGGUGAGCUCUUUGATT against Nudt10	-1.12 (inactive)
GCUGUUACUCAGCAGAGAGTT against Bach2	-1.02 (inactive)
GCUCCUGUGAUUGAUGCAGTT against Dync1h1	0.528 (inactive)
GGAAAAAUGGAAACCUAAGTT against Nipal3	1.16 (inactive)
